ELG1 repair inh = ELG1-dependent DNA repair inhibition; actives 2.3% (n = 330,000); HEK293T ELG1-luciferase reporter, luminescence, 16 h; DNA damage induced by 5-fluorouridine; AID 504467; Potency, µM (doses to about 46.1 µM), for inactives: top-dose activity change, negative = inhibition, hits mostly inhibitors; also: % is scaled to controls: 0 for no effect and ±100 for the full control effect; nearly all actives have a fitted effect of over 55% in size
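HEK293T cells expressing luciferase-tagged ELG1 (2,000/well) received 5-Fluorouridine plus compound or DMSO for 16 hr at 37 °C. Luciferase was read by ONE-Glo luminescence after 30 min at room temperature.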
FLuc counter = counter-screen for miR-21 project: firefly luciferase inhibitors or activators | P08659 | purified FLuc, Km substrates, luminescence inhibition | Potency, µM (doses to about 57.5 µM), inactives show at the top dose activity change, negative = inhibition, usual class: inhibitors | actives 6.9% (n = 360,000);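 also: plate controls were vehicle for no effect and reference inhibitor for full effect; nearly all actives have a fitted effect of over 55% in size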
Target sequence (P08659 whole entry, looked up): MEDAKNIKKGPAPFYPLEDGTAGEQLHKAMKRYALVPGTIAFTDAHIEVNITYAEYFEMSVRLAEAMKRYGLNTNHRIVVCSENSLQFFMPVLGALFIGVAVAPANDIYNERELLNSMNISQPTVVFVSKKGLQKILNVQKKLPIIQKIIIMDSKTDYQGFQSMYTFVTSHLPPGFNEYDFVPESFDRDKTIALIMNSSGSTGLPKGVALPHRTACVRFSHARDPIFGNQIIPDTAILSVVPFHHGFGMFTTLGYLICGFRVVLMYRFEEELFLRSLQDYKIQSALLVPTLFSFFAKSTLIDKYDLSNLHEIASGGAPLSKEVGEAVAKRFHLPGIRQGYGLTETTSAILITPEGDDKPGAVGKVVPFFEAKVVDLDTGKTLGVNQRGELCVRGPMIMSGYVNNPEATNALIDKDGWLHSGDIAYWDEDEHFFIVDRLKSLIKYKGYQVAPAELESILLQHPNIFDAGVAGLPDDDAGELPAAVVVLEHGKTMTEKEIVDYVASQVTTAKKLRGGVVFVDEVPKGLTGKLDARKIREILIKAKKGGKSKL
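Purified P. pyralis luciferase, 10 nM final, with Km-level 10 uM D-luciferin and 10 uM ATP in 50 mM Tris acetate pH 7.5, 10 mM Mg acetate, 0.01% Tween-20, 0.05% BSA; 6-point qHTS titration about 60 µM downward; luminescence read.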
NPC1 prom act = activators of NPC1 promoter | Huh7 NPC1 promoter luciferase reporter, 24 h | Potency, µM (series often up to 9.22 µM), without a hit: at the top dose activation, actives largely listed as activators | actives 2.4% (n = 320,000) | AID 485313; also: % of control where 0% means no effect; nearly all actives have a fitted effect of over 60% in size
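Luminescence read-out of NPC1 promoter-driven luciferase in stably transfected Huh7 cells; compounds delivered in DMSO and left 24 h at 37C, 5% CO2, qHTS titration format.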
ELG1 genotoxic = induces genotoxicity in HEK293T cells with luciferase-tagged ELG1; HEK293T ELG1-luciferase reporter, luminescence, 16 h; Potency, µM (series often up to 46 µM), for inactives: at the highest dose activity change, positive = activation, usual class: activators; actives 1.3% (n = 330,000); AID 504466; also: % of control where 0% means no effect; nearly all actives have a fitted effect of over 60% in size
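Quantitative HTS format in 1536-well plates. HEK293T ELG1-luciferase reporter cells receive test compound and are incubated 16 hr at 37 °C, 5% CO2; ONE-Glo added, 30 min room temperature, then luminescence read.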
SMN2 splice enh = SMN2 splice variant enhancement; actives 2.8% (n = 210,000); Potency, µM (series often up to 46.1 µM), without a hit: at the top dose activity change, positive = activation, hits mostly activators; HEK293 SMN2-luciferase splicing reporter, luminescence, 30-36 h; also: % of control where 0% means no effect; nearly all actives have a fitted effect of over 55% in size
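qHTS luciferase splicing reporter: luminescence rises when SMN2 exon 7 is included in transfected HEK293 cells. Compound exposure lasted 30-36 h at 37C, with 4.5 mM final sodium butyrate as control, followed by a ONE-Glo read.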
Rab9 prom act = activators of Rab9 promoter. AID 485297. actives 2.8% (n = 320,000). Huh7 Rab9 promoter-luciferase reporter, luminescence, 24 h. Potency, µM (doses to about 9.22 µM), inactives show at the highest dose activation, negative = inhibition, hits mostly activators; also: % of control where 0% means no effect; nearly all actives have a fitted effect of over 60% in size
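Measured in stably transfected Huh7 cells bearing a Rab9 promoter–luciferase construct: 24 h compound treatment at 37 °C, followed by luminescence detection.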
* = called active by the depositor; ? = inconclusive; . = no result shown. Compounds with a hit are over-represented: about 9.3% of the library has one in this group of screens. Calls follow the shape of the dose curve; as a rule, active = well fitted curve in the direction sought with a large enough effect; inconclusive = small, poorly fitted or top-dose-only effect, or another doubt; inactive = no such curve, though single readings can be large; an effect the other way counts as inactive or inconclusive. Potency is read from the fitted curve at half-maximal effect.

SMILES	ELG1 repair inh	FLuc counter	NPC1 prom act	ELG1 genotoxic	SMN2 splice enh	Rab9 prom act
C/C(=N/OC(=O)c1ccc(Cl)cc1Cl)c1oc(C)nc1C	-4.9%	7.57µM*	-3.4%	-1.1%	.	7.1%
O=C(N=C1SCC(=O)N1c1ccccc1Cl)c1ccccc1	?	?	?	?	12.6µM*	2µM*
Cc1ccc2[nH]c3c(N4CCOCC4)ncnc3c2c1	-20.3%	16.9µM*	1.0%	5.5%	-42.1%	2.6%
O=[N+]([O-])/C=C\c1ccc(N2CCCC2)c(F)c1	?	?	15.8%	-9.1%	5.62µM*	26.8%
COc1ccc(NC(=O)C2=CC(c3ccc(OC)cc3)=NS(=O)(=O)N2C)cc1	-12.4%	?	-1.8%	-0.6%	.	6.5%
Cn1cc(S(=O)(=O)NC2CCCC2)c(=O)n(C)c1=O	0.5%	-0.2%	-6.5%	0.8%	.	-0.8%
Nc1nnc(SCC(=O)c2ccc3ccccc3c2)s1	?	19µM*	4.47µM*	11.6µM*	?	3.98µM*
COc1cccc(/C=C/C(=O)OCC(=O)Nc2cccc(S(=O)(=O)N(C)C)c2)c1	8.8%	10.7µM*	0.1%	21.8%	-20.6%	-7.1%
COC(=O)CC1(C(=O)OC)Oc2ccc(Br)cc2C(=O)N1c1cc(Cl)c(Cl)cc1Cl (stereo not given)	16.4µM*	-1.7%	-4.1%	-3.9%	.	-4.9%
O=C(CNC(=O)c1cccs1)Nc1ccc2c(c1)OCCO2	?	6.01µM*	1.26µM*	1.64µM*	.	1.12µM*
C=CCn1c(SCC(=O)NCc2ccc3c(c2)OCO3)nc2scc(-c3ccc(F)cc3)c2c1=O	14.6µM*	3.8%	-1.7%	-1.3%	7.0%	-1.6%
C=CCn1c(SC(C)C(=O)NCc2ccc3c(c2)OCO3)nc2scc(-c3ccccc3)c2c1=O (stereo not given)	?	1.7%	0.0%	-4.6%	-6.3%	5.1%
COc1ccc(C(CNC(=O)/C=C/c2c(Cl)nc3ccccn23)N(C)C)cc1 (stereo not given)	?	-3.8%	-0.3%	1.4%	16.3%	-1.4%
CCCCSCCCNC(=O)c1cc(-c2cccnc2)nc2ccc(S(=O)(=O)N3CCC(C)CC3)cc12	.	6.4%	.	.	.	.
CCN(c1ccccc1)S(=O)(=O)c1cc(C(=O)Nc2cccc(Cl)c2)ccc1F	23.1µM*	1.1%	-0.2%	-11.0%	-57.7%	-1.4%
Cc1cccc(N2CCN(C(=O)c3ccc4c(c3)N(Cc3ccccc3)C(=O)c3ccccc3S4(=O)=O)CC2C)c1 (stereo not given)	.	0.5%	.	.	-2.3%	.
N/C(=N\OC(=O)CCC1CCCCC1)c1cccnc1	?	19µM*	11.5%	9.6%	17.0%	-3.7%
CC(=O)Nc1ccc(-c2csc(N/N=C\c3ccncc3)n2)cc1	?	7.57µM*	17.7%	-5.9%	.	14.7%
CNC(=O)c1ccsc1NC(=O)C1CCN(S(=O)(=O)c2ccc(Cl)s2)CC1	18.3µM*	13.3%	-1.1%	-6.3%	.	-0.1%
S=c1nc(-c2ccccc2)n(CCCn2ccnc2)c2c1CCCC2	21.4%	0.2%	0.5%	-0.5%	3.4%	-0.1%
Cc1ccc(C(C)C)c(OCCN(C)C)c1	9.6%	-2.2%	0.1%	-3.9%	-14.1%	10.7%
CC(=O)Nc1cccc(C(=O)/C=C/c2ccco2)c1	?	19µM*	?	6.6%	2.0%	20.7%
C=CCN1C(=O)/C(=C/c2ccccc2)S/C1=N/c1nccs1	3.5%	5.4%	1.1%	6.9%	-17.3%	0.2%
CC(C)CC(=O)N/C(N)=N/c1nc2ccccc2o1	?	8.49µM*	1.58µM*	?	.	1.41µM*
CC(C)=CCC/C(C)=C/C=N/NC(=O)c1cccc([N+](=O)[O-])c1	-3.1%	5.5%	3.4%	-0.8%	-3.9%	-0.6%
SMILES	ELG1 repair inh	FLuc counter	NPC1 prom act	ELG1 genotoxic	SMN2 splice enh	Rab9 prom act
CCc1ccccc1OCC(=O)Nc1ccc(S(N)(=O)=O)cc1	-2.9%	3.1%	1.2%	-1.2%	35.5µM*	-2.7%
COc1ccccc1/C=C/C=N/n1c(-c2ccc(C)cc2)n[nH]c1=S	9.1%	?	-0.3%	-1.3%	-13.8%	-4.0%
CCS(=O)(=O)c1nc(S(=O)(=O)c2ccc(C)cc2)c(NCCCN(C)C)s1	16.4%	-3.4%	-4.2%	0.0%	.	0.6%
Cc1cc(Nc2ccccc2)n(-c2nc3ccccc3[nH]2)n1	-26.0%	?	-0.6%	-1.6%	6.5%	-12.1%
COC(=O)C1=C(O)/C(=C\c2cc(C)n(-c3ccccc3C)c2C)N=C1C	8.8%	1.07µM*	?	5.1%	-12.3%	?
CC(C)CN1C2CCCC1CC(NC(=O)c1ccc([N+](=O)[O-])cc1)C2 (stereo not given)	14.5%	-2.8%	0.5%	0.0%	.	-0.1%
O=C(CSc1ccc(-c2nc3ccccc3[nH]2)cn1)Nc1ccc2c(c1)OCCO2	?	?	27.5%	10.1%	16.8%	?
Cc1cccc(NC(=S)NNC(=O)c2nn(C)cc2Cl)c1	?	?	-4.2%	1.7%	13.9%	-7.3%
CCCCCC/C(C)=C1/SC(=S)NC1=O	-1.6%	-6.2%	-3.0%	-7.8%	-11.6%	-2.0%
CC(/C=N/NC(=O)c1n[nH]c2c1CCC2)=C\c1ccccc1	?	4.78µM*	27.7%	2.31µM*	?	2.4%
O=C(Nc1ccc2c(c1)CCC2)c1ccc(Cl)nc1	?	12µM*	15.1%	?	?	?
Cc1cc(C)n(CC(=O)NN)n1	1.5%	0.4%	-1.4%	0.8%	-0.8%	-0.9%
Cc1ccc(-c2csc3ncnc(-n4cnc5ccccc54)c23)cc1	10.3µM*	0.9%	-23.5%	-2.9%	.	-9.9%
COc1ccccc1-c1nnn(CC#N)n1	11.3%	0.5%	-4.0%	-0.6%	-9.3%	-7.5%
O=C1NC(=O)/C(=C\c2ccc(OCc3cccc(C(=O)O)c3)c(Cl)c2)N1	?	0.601µM*	?	-3.4%	11.2µM*	2.24µM*
CCc1ccc2nc(SCC(=O)N(CC)CC)c(C#N)cc2c1	-25.3%	1.0%	8.4%	-18.3%	-10.9%	1.0%
Cc1cc(C(=O)N/N=C\c2cc(C(C)(C)C)ccc2O)n[nH]1	-1.2%	23.9µM*	-31.1%	?	.	-29.2%
